An excerpt weighted towards active compounds, which were near 5.7% of everything screened.
DAX1 inh-1: DAX1 (NR0B1) inhibitors on StAR promoter, primary screen, cell-based, luminescence, SF-1 (NR5A1), full-length DAX-1; inhibition, % at 6.8 µM; HEK293T StAR-luciferase reporter, SF-1/DAX-1 repression relief; actives 1.1% (n = 370,000);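 active = inhibition above the mean over all tested compounds plus 3 SD, cut at about 3.6% in these data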;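 also: 0% = DAX-1 cells with DMSO and 100% = cells lacking DAX-1 with DMSO; higher inhibition means more luminescence from relief of DAX-1 repression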
hcDAF12 agonist: H. contortus DAF-12 nuclear receptor activators, primary screen, cell-based, luminescence, HEK293, lit1-tk-luc reporter | HEK293 hcDAF-12 lit1-tk-luc reporter; 0% DMSO, 100% Δ7-dafachronic acid | activation, % at 6.8 µM | actives 1.4% (n = 370,000);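 active = activation above the mean of all tested compounds plus 3 SD, cut at about 5.5% in these data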;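 also: 100% = response to 3 µM Δ7-dafachronic acid high control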
DAX1 inh-2: DAX1 (NR0B1) inhibitors, primary screen, cell-based, HEK293, Gal4-DAX1, luciferase luminescence. HEK293 Gal4-DAX1 luciferase reporter. inhibition, % at 6.75 µM. Nuclear receptor subfamily 0 group B member 1 (Homo sapiens), P51843. actives 0.99% (n = 340,000);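 active = inhibition above the mean over all tested compounds plus 3 SD, cut at about 4.2% in these data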;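 also: 0% = DAX1-transfected cells with DMSO and 100% = empty-vector control cells with DMSO; inhibition shows as a rise in luminescence from relieved DAX1 repression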
Target sequence (P51843 207-470 limits assumed): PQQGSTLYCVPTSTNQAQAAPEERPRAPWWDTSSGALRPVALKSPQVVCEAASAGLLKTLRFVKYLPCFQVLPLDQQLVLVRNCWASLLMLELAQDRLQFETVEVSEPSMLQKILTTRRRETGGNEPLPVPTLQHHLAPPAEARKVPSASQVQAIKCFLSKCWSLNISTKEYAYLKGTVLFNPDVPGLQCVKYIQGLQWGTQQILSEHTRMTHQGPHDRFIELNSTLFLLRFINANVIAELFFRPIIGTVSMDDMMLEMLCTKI
hgDAF-12 ag: H. glycines DAF-12 receptor agonists, primary screen, cell-based, luminescence, HEK293, GAL4 fusion, UAS-luciferase. activation, % at 6.8 µM. AID 687014, 2013. HEK293 GAL4-hgDAF12 UAS-luciferase reporter, agonist luminescence; normalized to butyrate control. actives 1.8% (n = 370,000). Nuclear hormone receptor DAF-12 (Heterodera glycines), GAL4 fusion;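 active = activation above a cutoff set at the mean of all screened compounds plus 3 SD, cut at about 10% in these data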;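 also: 0% = DMSO wells and 100% = sodium butyrate wells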
AHR act: AHR activators, primary screen, cell-based, luminescence, luciferase reporter, human. AHR-responsive luciferase reporter cells. activation, % at 5 µM. actives 2.5% (n = 320,000); in the data active = activation above about 47%;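 also: 0% = vehicle wells and 100% = reference agonist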
ssDAF-12 act: S. stercoralis DAF-12 nuclear receptor activators, primary screen, cell-based, luminescence, HEK293, GRIP1 co-expression, lit1-tk-luc; activation, % at 6.8 µM; HEK293 ssDAF-12/GRIP1 lit1-tk-luc reporter; % of 3 µM dafachronic acid response; Nuclear hormone receptor DAF-12 (Strongyloides stercoralis); actives 1% (n = 370,000); AID 652126, 2013;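 active = activation above the mean over all tested compounds plus 3 SD, cut at about 0.9% in these data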;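 also: 0% = DMSO-only wells and 100% = 3 µM delta7-dafachronic acid wells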
AHR act cf: AHR activators, confirmation, cell-based, luminescence, luciferase reporter, human. actives 87% (n = 2,300). activation, % at 9 µM. AID 2845, 2010. human cells, AHR-responsive luciferase reporter. shares compounds with AHR act; in the data active = activation above about 49%;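 also: HepG2 hepatoma cells carrying a DRE-driven firefly luciferase reporter; 0% = vehicle wells and 100% = reference agonist wells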
PXR act counter: human PXR activators, counter-screen for AHR activator project, cell-based, luciferase luminescence | actives 88% (n = 2,300) | shares compounds with AHR act | cell-based PXR reporter | activation, % at 11.6 µM; in the data active = activation above about 11%;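 also: human hepatoma DPX-2 cells expressing full-length human PXR; 0% = DMSO and 100% = reference agonist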
* marks the source's active call; other numbers are inactive results; · = no result given.

SMILES	DAX1 inh-1	hcDAF12 agonist	DAX1 inh-2	hgDAF-12 ag	AHR act	ssDAF-12 act	AHR act cf	PXR act counter
CCOC(=O)/C(C#N)=C\c1cn(C)c2ccccc12	0	-1	0	-2	0	-1	·	·
NCCCn1c(C(=O)c2ccc(Cl)cc2)c2ccc(C(F)(F)F)cc2[n+]1[O-]	0	5	1	0	100*	0	104*	29*
O=C1C(Cl)=C(Nc2ccc(O)cc2)C(=O)c2ccccc21	-2	3	-3	-4	132*	-1	112*	·
CCCc1nn(C)c(C(=O)Nc2ccccc2)c1Cl	0	-2	1	-1	82*	-1	89*	13*
Oc1ccc(N=Nc2ccc(Br)cc2)c(O)c1	1	-1	3	1	89*	-1	61*	9
COc1cccc(NC(=O)CN(C)C(=O)c2cc(S(=O)(=O)N3CCCCCC3)ccc2OC)c1	0	0	-1	0	-2	-1	·	·
Cn1c(N)c(C(=O)Nc2ccccc2F)sc1=S	0	-1	1	-2	115*	-1	105*	·
O=C(CCNS(=O)(=O)c1ccccc1C(F)(F)F)NCCCc1ccccc1	1	1	0	2	-1	-1	·	·
NS(=O)(=O)c1ccc(N2CCN(CCOc3ccc(Cl)cc3)CC2)nc1	-1	-4	-2	-3	1	-1	·	·
CCn1c(SCC(=O)NCCc2ccc(OC)c(OC)c2)nc2c([nH]c3ccccc32)c1=O	0	4	0	3	·	1	·	·
Cc1ccc(OCCC(=O)OCC(=O)NC(=O)NC2CCCC2)cc1	2	0	3	0	-1	0	·	·
Cc1ccc(OCC(=O)NCc2cccs2)c([N+](=O)[O-])n1	0	-1	0	0	105*	-1	6	12*
O=C1C(Cl)=C(N2CCCC2)C(=O)N1c1ccccc1F	0	-2	-2	-2	0	0	·	·
Cc1ccccc1C(=O)NC(=S)NCCc1ccccc1	1	1	-1	0	86*	-1	104*	27*
COc1ccc(NC(=S)Nc2cccc3cnccc23)cc1	0	3	0	3	27	1	·	·
O=C(Nc1ccon1)Nc1cc(Cl)ccc1Cl	3	1	0	-1	122*	-1	101*	11*
Nc1nc(N)nc(-c2ccccc2O)n1	0	2	-1	4	18	-1	·	·
Cc1ccc(NC(=O)CSc2nnnn2-c2ccc3c(c2)OCO3)cc1C	1	0	1	1	159*	-1	167*	226*
Cn1c(NC(=O)c2cccc(C(F)(F)F)c2)cc(=O)n(C)c1=O	0	-1	0	1	136*	0	120*	16*
O=C(Nc1ncccn1)c1cccc(Cl)c1	0	5	·	-1	0	1	·	·
COc1cccc2sc3cc(NCc4ccc(C)o4)ccc3c(=O)c12	0	1	1	5	96*	-1	95*	55*
CCc1nc2ccccc2c(C(=O)OCc2nc3ccccc3c(=O)[nH]2)c1C	-1	0	0	0	118*	-1	86*	54*
Nc1nc2nn(-c3ccccc3)nc2c(=O)[nH]1	0	2	1	4	3	-1	·	·
COc1ccc(-c2noc(Cn3cc(S(=O)(=O)N4CCCC4)ccc3=O)n2)cc1	-1	-1	0	2	3	-1	·	·
OC1(C#Cc2c(-c3ccsc3)oc3ccc(N4CCOCC4)cc23)CCCCC1	0	1	0	1	111*	0	120*	80*
SMILES	DAX1 inh-1	hcDAF12 agonist	DAX1 inh-2	hgDAF-12 ag	AHR act	ssDAF-12 act	AHR act cf	PXR act counter
CCNC(=S)Nc1cccc([N+](=O)[O-])c1	·	·	·	·	3	·	·	·
COc1cccc(NC(=O)/C=C/c2ccc([N+](=O)[O-])cc2)c1	1	5	0	2	88*	0	91*	25*
CC(C)C1CC(N(C)C)=CC(=S)N1 (stereo unspecified)	-4	-4	·	-8	·	-2	·	·
CC1CCC/C(=N/NC(=O)c2ccccc2-n2cccc2)C1 (stereo unspecified)	0	6.1*	-1	1	83*	-1	7	11*
CC(=O)c1cccc(NC(=O)c2ccc(OC3CSC3)cc2)c1	0	1	-1	4	6	-2	·	·
COC(=O)[C@]12C[C@H](CC(=O)N3CCOCC3)C(=O)N(Cc3ccc4c(c3)OCO4)C1=C[C@H](C(C)(C)C)O[C@@H]2C	-1	-1	·	1	·	-1	·	·
CN(C(=S)NC(=O)c1ccc(Cl)cc1)C1CCCCC1	-1	2	2	-1	91*	0	113*	94*
COc1ccc(C)cc1N/C(N)=N/c1nc(C)cc(C)n1	-1	-1	-2	0	81*	-2	59*	·
O=C(COC(=O)/C=C/c1cccc(Cl)c1)Nc1ccc(N2CCOCC2)cc1	-1	0	1	0	-1	-1	·	·
COc1ccc(CN2C(=O)CN(S(C)(=O)=O)CC2(C)C(=O)Nc2ccc3c(c2)OCCO3)cc1OC (stereo unspecified)	-1	-2	·	-1	·	0	·	·
BrC(=C\c1ccccc1)/C=N/Nc1nc2ccccc2[nH]1	1	0	0	2	149*	-1	49*	59*
